Compound activity (PubChem)
C diff growth = blocks growth of Clostridium difficile. Clostridium difficile clinical isolate growth, OD600, 24 h; hits give low values. growth activity, negative = inhibition, % at 16 µg/mL (by protocol). actives 0.25% (n = 86,000). AID 1259249;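 active means mean growth activity at or below -80% and every replicate also at or below -80%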
Pf Dd2 growth = inhibitors of Plasmodium falciparum Dd2 growth; P. falciparum Dd2 growth, SYBR Green, 72 h; hits give low values; activity change, % at 10 µM; actives 2.3% (n = 94,000); in the data active means activity change below about -80%
Numbers stand for hits; ! = not active in a repeat. Only some compounds are listed: those with a hit (about 2.4% of all), similar ones and a draw of the others.

`COc1cccc(NC(=O)N2[C@@H]3CNC[C@H]2C3c2ccc(/C=C/c3ccccc3)cc2)c1` (stereo not given in full) gave C diff growth -98! and Pf Dd2 growth inactive.
Screening COc1ccc2c3c([nH]c2c1)[C@@H](CO)N(S(=O)(=O)c1cn(C)cn1)CC31CCN(CC2CCCC2)CC1 returned C diff growth inactive and Pf Dd2 growth inactive.
`C[C@@H]1CN([C@H](C)CO)C(=O)c2cc(NC(=O)C3CCCCC3)ccc2O[C@@H](C)CCCCO[C@H]1CN(C)C(=O)Nc1ccc(F)cc1` gave C diff growth inactive and Pf Dd2 growth inactive.
`C[C@H](CO)N1C[C@H](C)[C@@H](CN(C)C(=O)Nc2ccc(F)cc2)Oc2ncc(Br)cc2C1=O` gave C diff growth inactive and Pf Dd2 growth inactive.
`COc1ccc(NC(=O)Nc2ccc3c(c2)C(=O)N([C@H](C)CO)C[C@H](C)[C@@H](CN(C)C(=O)Nc2ccc4c(c2)OCO4)OCCCC[C@H](C)O3)cc1` gave C diff growth inactive and Pf Dd2 growth inactive.
`C[C@@H]1CN([C@@H](C)CO)C(=O)c2cc(NC(=O)Nc3cccc4ccccc34)ccc2O[C@@H](C)CCCCO[C@@H]1CN(C)C(=O)C1CCCCC1` gave C diff growth inactive and Pf Dd2 growth -88.
`CCCN(C)C[C@@H]1Oc2cc(C#Cc3ccccc3OC)ccc2S(=O)(=O)N([C@@H](C)CO)C[C@@H]1C` gave C diff growth inactive and Pf Dd2 growth inactive.
For CO[C@@H]1CN(C)C(=O)c2ccc(NC(=O)Nc3ccccc3F)cc2OC[C@@H](C)N(Cc2ccccc2F)C[C@H]1C the results were Pf Dd2 growth -90.3.
Screening C[C@H](CO)N1C[C@H](C)[C@@H](CN(C)Cc2ccc(Cl)c(Cl)c2)OCCCC[C@H](C)Oc2ccc(NC(=O)CCC(F)(F)F)cc2C1=O returned C diff growth inactive and Pf Dd2 growth inactive.
For COc1cc(CN2CC3(CCN(C(=O)c4cccnc4)CC3)c3c([nH]c4cc(OC)ccc34)[C@@H]2CO)cc(OC)c1 the results were C diff growth inactive and Pf Dd2 growth -89.4.
C[C@@H]1CN([C@H](C)CO)C(=O)c2cccc(NC(=O)Nc3ccc(C(F)(F)F)cc3)c2O[C@@H]1CN(C)C(=O)Nc1ccc(F)cc1 was read as C diff growth inactive and Pf Dd2 growth inactive.
C[C@@H]1CN([C@@H](C)CO)C(=O)c2cccc(NS(C)(=O)=O)c2O[C@H]1CN(C)CC1CC1 was read as C diff growth inactive and Pf Dd2 growth inactive.
`COc1cccc(CN2[C@@H]3CNC[C@H]2[C@H]3c2ccc(-c3ccccc3OC)cc2)c1` gave C diff growth inactive and Pf Dd2 growth inconclusive.
Screening O=C(NCC[C@H]1CC[C@@H](NS(=O)(=O)c2ccc(Cl)cc2)[C@@H](CO)O1)Nc1ccc(F)cc1 returned C diff growth inactive and Pf Dd2 growth inactive.
`C[C@@H]1CN([C@@H](C)CO)C(=O)c2cc(NC(=O)c3ccncc3)ccc2O[C@@H](C)CCCCO[C@@H]1CN(C)C(=O)Nc1cccc2ccccc12` gave C diff growth inactive and Pf Dd2 growth -84.
`C[C@H](CO)N1C[C@H](C)[C@H](CN(C)S(=O)(=O)c2ccccc2)Oc2ccc(NC(=O)Cc3cn(C)c4ccccc34)cc2C1=O` gave C diff growth inactive and Pf Dd2 growth -93.
C[C@H]1CN([C@@H](C)CO)S(=O)(=O)c2ccc(C#Cc3ccccc3F)cc2O[C@@H]1CN(C)C(=O)Cc1cccnc1 was read as C diff growth inactive and Pf Dd2 growth inactive.
For CNC[C@@H]1Oc2c(NS(=O)(=O)c3ccc(F)cc3)cccc2C(=O)N([C@H](C)CO)C[C@H]1C the results were C diff growth inactive and Pf Dd2 growth inactive.
`COc1cccc(S(=O)(=O)N2CCC3(CC2)CN[C@@H](CO)c2[nH]c4cc(OC)ccc4c23)c1` gave C diff growth inactive and Pf Dd2 growth -92.
Screening COCC#Cc1ccc2c(c1)O[C@@H](CN(C)Cc1ccncc1)[C@H](C)CN([C@H](C)CO)S2(=O)=O returned C diff growth inactive and Pf Dd2 growth inactive.
For C[C@@H]1CCCCO[C@H](CN(C)C(=O)Nc2ccc3c(c2)OCO3)[C@H](C)CN([C@H](C)CO)C(=O)c2cc(NC(=O)Nc3ccc(F)cc3)ccc2O1 the results were C diff growth inactive and Pf Dd2 growth -88.
For C[C@@H]1CCCCO[C@@H](CN(C)Cc2ccc3c(c2)OCO3)[C@H](C)CN([C@H](C)CO)C(=O)c2cc(NC(=O)Nc3ccc(C(F)(F)F)cc3)ccc2O1 the results were C diff growth -95 and Pf Dd2 growth inactive.
C[C@H]1CCCCO[C@H](CN(C)S(=O)(=O)c2ccc(F)cc2)[C@@H](C)CN([C@@H](C)CO)C(=O)c2cc(NC(=O)Nc3ccc(F)cc3)ccc2O1 was read as C diff growth inactive and Pf Dd2 growth inactive.
Screening Cc1ccc(S(=O)(=O)N(C)C[C@H]2OCCCC[C@@H](C)Oc3ccc(NC(=O)Nc4ccc5c(c4)OCO5)cc3C(=O)N([C@@H](C)CO)C[C@H]2C)cc1 returned Pf Dd2 growth inactive.
Screening C[C@@H]1CN([C@H](C)CO)C(=O)c2cc(NC(=O)Nc3cccc4ccccc34)ccc2O[C@@H](C)CCCCO[C@@H]1CN(C)Cc1ccc(C(F)(F)F)cc1 returned C diff growth inactive and Pf Dd2 growth -87.
`COCC(=O)Nc1ccc2c(c1)OC[C@@H](C)N(C(=O)c1ccccc1)C[C@H](C)[C@H](OC)CN(C)C2=O` gave C diff growth inactive and Pf Dd2 growth inactive.
Screening Cc1noc(C)c1S(=O)(=O)Nc1ccc2c(c1)CC(=O)N([C@H](C)CO)C[C@@H](C)[C@H](CN(C)Cc1ccc(C(=O)Nc3ccccc3N)cc1)O2 returned C diff growth inactive and Pf Dd2 growth inactive.
For C[C@H]1CCCCO[C@@H](CN(C)C(=O)Nc2ccc(C(F)(F)F)cc2)[C@@H](C)CN([C@@H](C)CO)C(=O)c2cc(NC(=O)c3ccncc3)ccc2O1 the results were C diff growth inactive and Pf Dd2 growth -83.
Screening C[C@@H]1CCCCO[C@H](CN(C)C(=O)Nc2ccc(C(F)(F)F)cc2)[C@H](C)CN([C@@H](C)CO)C(=O)c2cc(NC(=O)Nc3ccc(C(F)(F)F)cc3)ccc2O1 returned C diff growth inactive and Pf Dd2 growth inactive.
Screening CO[C@@H]1CN(C)C(=O)c2cc(NC(=O)Nc3ccccc3F)ccc2OC[C@@H](C)N(Cc2ccccc2F)C[C@H]1C returned C diff growth inactive and Pf Dd2 growth inactive.
C[C@H](CO)N1C[C@H](C)[C@@H](CN(C)C(=O)Nc2cccc3ccccc23)OCCCC[C@H](C)Oc2ccc(NC(=O)c3ccccc3)cc2C1=O was read as C diff growth inactive and Pf Dd2 growth inactive.
Screening CCCN(C)C[C@@H]1Oc2cc(C#CC3CCCC3)ccc2S(=O)(=O)N([C@@H](C)CO)C[C@H]1C returned C diff growth inactive and Pf Dd2 growth inactive.
For CCCN1[C@@H]2c3ccc(-c4ccncc4)c(=O)n3C[C@@H]2[C@@H](CO)[C@@H]1C(=O)N1CCOCC1 the results were C diff growth inactive and Pf Dd2 growth inactive.
CC(C)CC#Cc1ccc2c(c1)O[C@@H](CN(C)Cc1ccccc1)[C@@H](C)CN([C@H](C)CO)S2(=O)=O was read as Pf Dd2 growth inactive.
For C[C@@H]1CCCCO[C@@H](CN(C)Cc2ccc3c(c2)OCO3)[C@H](C)CN([C@H](C)CO)C(=O)c2cc(NC(=O)Nc3cccc4ccccc34)ccc2O1 the results were Pf Dd2 growth -91.
For OC[C@H]1Nc2ccc(-c3cccc(F)c3)cc2[C@@H]2[C@H]1CCN2Cc1ccc(F)cc1 the results were C diff growth inactive and Pf Dd2 growth -90.
`CCCNC(=O)[C@H]1[C@H](CO)[C@H]2Cn3c(ccc(-c4ccc(OC)cc4)c3=O)[C@H]2N1CCC` gave C diff growth inactive and Pf Dd2 growth inactive.
